Experiments:
Assay in all cases: PBM binding z-score (relative to random genomic background probes); higher = stronger binding; sequences stand for … in GC…GCGATTGACAGCGTAGAATGAAGG
[1] = system: PPARg:RXRa DBDmut IVT, anti-RXR (DBD mutation: RXRa K156A/R161A, NR concentration 270 nM, RXRa partner concentration 90 nM)
Outline: (§1)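 Random background probes are the reference for binding z-scores. These scores derive from regression-normalized fluorescence on custom Agilent 4×180K protein-binding microarrays incubated 1 h with ligand-free nuclear receptor dimers. Binding was detected with antibodies against each partner (one per run).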

[2] = system: PPARg:RXRa IVT, anti-PPARg (NR concentration 270 nM, RXRa partner concentration 90 nM)
Outline: as §1

[3] = system: PPARg DBDmut:RXRa IVT, anti-PPARg (DBD mutation: PPARg1 K132A/R137A, NR concentration 270 nM, RXRa partner concentration 90 nM)
Outline: as §1

[4] = system: PPARg DBDmut IVT, anti-PPARg (DBD mutation: PPARg1 K132A/R137A, NR concentration 270 nM)
Outline: as §1

[5] = system: PPARg homodimer (NR concentration 180 nM)
Outline: as §1

[6] = system: PXR:RXRa (NR concentration 270 nM, RXRa partner concentration 90 nM)
Outline: as §1

[7] = system: PXR homodimer (NR concentration 270 nM)
Outline: as §1

[8] = system: RARa:RXR (NR concentration 270 nM, RXRa partner concentration 90 nM)
Outline: as §1

[9] = system: RARa homodimer (NR concentration 270 nM)
Outline: as §1

[10] = system: RARb:RXRa (NR concentration 270 nM, RXRa partner concentration 90 nM)
Outline: as §1

Sequence	PBM binding z-score [1]	PBM binding z-score [2]	PBM binding z-score [3]	PBM binding z-score [4]	PBM binding z-score [5]	PBM binding z-score [6]	PBM binding z-score [7]	PBM binding z-score [8]	PBM binding z-score [9]	PBM binding z-score [10]
GCTAGCAGGCCATTTGGGTCACTAAATGACGGGC	1.58	2.38	-1.03	-1.18	-0.0846	0.38	-0.331	0.585	-0.777	1.42
CCTACTGGGCTAAAAAGGTCATTGATGCCGATAA	2.24	2.86	-0.829	-0.574	2.32	4.35	1.23	4.77	0.346	3.82
ACAAACAGGTGAGTGAAGGTAACTCAGCTGGACG	1.21	1.19	0.208	0.336	0.244	-0.255	-0.143	0.192	0.0567	0.585
GATACAGGGTCAAGGCCACAGTACGCGTATTGAT	2.24	4.31	0.644	0.508	2.25	4.14	0.451	4.64	0.787	4.67
TCTGCTAGGTCAGTTGGTCCGCTAACGAGCTGCC	2.64	2.46	0.84	0.95	-0.535	-0.0468	-0.863	-0.00908	-1.31	3.12
TAGCCTAGGTCATGCGGGCCTGTATAGTGTCGGC	1.65	2.76	-0.075	-0.309	0.586	1.27	-0.864	2.14	-0.78	3.55
CCCGAAAGGTCGGTTGAGGTGAGTATACGGATAA	0.203	0.845	-0.316	-0.0998	1.28	3.49	0.481	2.51	0.922	3.33
AGTCAAGGTTCATCTAGGTAACGTAAGATATGCT	1.12	3.01	1.11	1.06	1.29	2.48	1.61	2.88	0.372	2.99
CTACCAAGGTGAACAAGGGCGTTGATTACTATTC	2.71	2.55	-0.498	0.223	0.114	0.993	-0.0327	0.539	-0.306	1.81
TATACAGGGTCAAAGGCCAGCGTACGAATGTCGA	2.18	4.79	2.29	0.981	3.54	4.34	0.322	6.38	1.26	4.46
TCTCGGAGGACACGAATGTCAGAGCTTTCCAGAG	1.02	-0.236	-0.725	-1.02	-0.998	-0.181	-0.893	-0.129	-0.458	1.47
CCTAGTGGGCCATCAGGTCATTGATATCAACGTT	4.56	5.23	-0.169	0.327	1.35	1.62	0.58	1.86	0.517	1.94
TCTCGGAGGACACGAAGGGCAGAGCTTTCCAGAG	1.13	0.0832	-0.999	-0.906	-0.399	-0.198	-0.159	-0.136	-1.15	1.97
TTACCAAGGTGAAGGTCGTAGATCCCTCTGTAGA	1.02	3.32	-0.72	-0.483	-0.867	0.858	-0.255	1.4	-0.36	2.01
ATCTCTAGGTAAAAGTTCAGTGAGTCCCGAGGAT	2.37	3.88	1.34	1.28	1.47	2.06	2.57	1.47	0.867	2.21
ATATGTAGGTTGTCGGGTCATTCAGTTTGCGCAT	4.37	4.47	1.87	1.67	2.56	3.63	8.53	3.15	1.78	2.08
AGTACGAGGGCACGCTGAGTTGATAGCAGAGTAG	2.66	2.52	0.166	0.462	0.0101	1.4	0.398	0.957	-0.0662	2.64
GCGACTGGGGCAACAGCAGGTTACCATAACTTAA	4.72	3.85	-0.661	-0.485	0.0811	0.146	-0.288	0.56	-0.561	1.02
GATACAAGGTCAAGGCCAGAGTACGCGTATTGAT	3.92	4.69	1.01	0.226	2.18	3.85	0.847	4.27	0.975	5.35
CCGACTGGGGGAAAGGTTACCATACTCAGTACGA	2.52	5.31	3.53	3.07	1.86	2.63	0.241	3.24	0.206	2.04
GCTGCTAGGTCAACTGATGGTCAGCAAAAGCTCG	4.86	3.95	-0.344	0.121	1.67	1.68	-0.304	2.93	0.266	4.52
GCAGACAGGTAAAACGCAGGTAACTCAGGGTGGC	-0.691	-0.804	-1.23	-0.839	-0.847	-0.561	-0.484	-0.286	-0.674	-0.486
GCTTGTAGCTCAAGGTTAAGAAAGACTAAGCTAA	-0.582	-0.296	-0.734	-0.739	-0.599	0.28	-0.587	0.556	-0.601	0.721
AATACAGGGTCATCGTCGGCCAGAGTACGCACAG	2.45	4.09	1.99	1.48	3	4.39	0.762	5.31	1.13	4.46

Sequence	PBM binding z-score [1]	PBM binding z-score [2]	PBM binding z-score [3]	PBM binding z-score [4]	PBM binding z-score [5]	PBM binding z-score [6]	PBM binding z-score [7]	PBM binding z-score [8]	PBM binding z-score [9]	PBM binding z-score [10]
CGTCAAAGTTCAACTAAGGTAACGAAAAGCACGC	0.421	2.48	0.738	0.747	4.18	5.19	4.69	4.25	2.25	5.13
AGAATGAGGTTATACGTAGATCAGGGATGAAAGT	3.98	2.18	1.78	0.781	0.69	1.28	0.675	1.93	0.93	1.44
CCTACCGGGCCATCAGGTCATTGATATCAACGTT	0.52	1.97	-0.847	-0.348	1.25	1.64	0.864	1.95	0.127	2.21
CGTCCAAGGTCATAGGAGGTCAGTGAGGACAGAT	3.74	4.55	1.02	0.649	5.73	6.88	11.7	6.37	3.47	5.29
TAGCCTTGGTCATGGGCCAGTATACCACGCGAAC	-1.28	0.113	-0.568	-0.717	-0.713	-0.329	-0.952	-0.342	-1.21	0.734
TCTTCTAGATCAATAGAGGTTAAGAAAGTGCGCT	2.16	1.48	1.87	0.999	0.764	3.02	0.423	1.8	0.413	0.98
ATCGCTAGGTAACAAGTTCAGTGAAAGAGAGGAC	-0.0634	0.674	0.226	0.479	0.192	1.13	1.05	0.46	-0.284	1.38
CCAGACGGGTGAAAGGTAACTCAGTCTGGTACGC	0.482	2.35	-1	-1.51	0.107	0.559	-0.486	1.55	-0.431	0.652
CCTACTGGGCCAAAAAGGTCATTGAGGCCGATAA	3.53	3.88	-0.547	-0.0751	2.79	5.38	10.7	5.6	2.12	3.8
TCTCGGAGGACACGTAAGGTCAGAGCTCGACATC	1.32	0.521	0.00634	-0.877	1.75	3.15	0.734	3.13	0.0447	3.41
CCTTACGTGTCACTCCAGGTTATAGCATCGGAGT	1.84	1.44	0.74	0.788	1.64	1.44	0.593	0.864	1.76	1.16
TCATATAGTTAAAAGGTGAAAGTCGGTGTGGTAA	3.12	2.36	1.13	0.7	2.01	1.38	0.951	2.72	2.03	2.02
AGTCAAAGTTCATGACGAGGTAACGTAAAGCACG	0.137	3.44	1.06	1.37	3.26	4.93	1.98	4.61	0.824	4.84
ATCGCTAGGTAAAAGTTCAGTGAATCCCGAGGAT	-0.272	1.63	0.14	-0.441	0.521	1.64	1.06	1.49	-0.726	2.04
TCTGCTAGGTCAGTTGCTCAGCTAACGAGCTGCC	2.23	2.17	-0.136	0.103	-0.987	-0.163	-1.12	-0.122	-1.62	2.9
GGAACGAGGGCAAAATTGATAGCATCTGTCGACG	3.25	2.12	0.369	-0.0358	0.19	0.226	-0.165	0.355	-0.196	1.57
TCGAGTAGGTTACCGATGGGGCATTCAGCTTTCT	3.39	2.48	-0.681	-0.945	-0.276	-0.00678	-0.759	0.377	-0.625	0.88
CAAACTAGGTCAGGAAAGGTCAAAGTCGAATGAC	7.59	8.02	3.96	1.14	6.11	6.57	2.16	6.83	3.88	5.36
ACTATTAGTTGAGTCGAGGGCAACCGATAGGTTG	0.363	0.962	0.679	0.368	0.693	1.34	0.315	0.785	0.945	1.14
CCGACTGGGTCATAAGGTTACCATAAGCCAGCCC	5.16	5.58	0.678	0.517	2.93	2.45	0.189	4.18	0.218	3.38
CCTAGTTGGTCAGGAGGTCACACATCGGATATGA	1.56	3.61	1.34	0.678	3.07	4.1	1.36	4.37	1.58	3.71
ACTAGCAGGCCAAGGGTCACTTAAGATTAGTCCG	1.3	3.66	0.182	-0.252	2.04	3.33	-0.0435	4.13	0.362	3.39
CGTCCAAGGTCCGCAGGTCAGTGAAAGCGACGTG	0.12	-0.306	-1.07	-1.27	-0.166	0.139	-0.304	0.547	-0.545	1.89
CTCGAAGGGTCGTGCTCAGGTGAGTATACCAAAC	-0.253	0.525	-0.515	0.0417	0.506	1.37	-0.509	2.56	-0.561	2.31

Source: the supplement of paper PMC6555819
